In PubChem BioAssay (NCI):
About 79,000 compounds went through this panel and 15% of them were active in at least one assay; those are over-represented in the sample as a whole. Values without a mark were called inactive. Calls of active or inactive are those of the source. Cut-off read from the data, not from the text of the source: active = growth inhibition above about 70%; inactive = the rest.

Assay: NCI Yeast Anticancer Drug Screen. Data for the cln2 rad14 strain (AID 165);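 note: 0% = growth equal to vehicle treated cultures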
Conditions: S. cerevisiae cln2 rad14 strain, at 50.0 µM, hits give high values
In short: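 Test compounds were added to cln2 rad14 yeast cultures; inhibition of growth was then determined by comparison with vehicle treatment.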
With `CCCC(N)S(=O)(=O)O` (centres undefined) the growth inhibition was -14.1%. In the case of `COC(=O)c1cc(-c2cccc3ccccc23)[nH]c(=O)c1C#N`, the growth inhibition is reported as 18.7%. Work on `C1CCC(C(C2CCCCC2)C2CCCCC2)CC1` yielded a growth inhibition of 28%. For `Cc1cccc(-n2c(-c3ccccc3)cs/c2=N\N=C2/CSC(=O)N2Cc2ccccc2)c1`, the growth inhibition was -41.8%. With `CC(=O)N1CCC(=O)/C(=C/c2ccccc2)C1` the growth inhibition was 15.9%. `CCCNC(=O)N(CCN(C)C)S(=O)(=O)c1ccc(Cl)cc1` gave a growth inhibition of -18.9%. `Cc1cccn2nnnc12` gave a growth inhibition of 9%. In the case of `O=c1[nH]c(=O)n(C2OC(COP(=O)(O)OP(=O)(O)O)C(O)C2O)cc1F` (centres undefined), the growth inhibition is reported as -31.3%. With `CCCc1cc2c3c(c(=O)oc2cc1O)CCCC3` the growth inhibition was 89% (active). `COC(=O)c1ccccc1NC(=O)c1cccc(Cl)c1` showed a growth inhibition of 16%. Compound `Cn1c2c(c3ccccc31)CCCC2` has a growth inhibition of -16.8%. In the case of `O=c1[nH]nc(S(=O)(=O)N2CCCC2)c(=O)[nH]1`, the growth inhibition is reported as -2.85%. In the case of `CC(C)(C)c1cc(C(=O)O)ccc1C(=O)O`, the growth inhibition is reported as -4.2%. In the case of `Cn1ncc2c(NCCc3ccccc3)nc(Cl)nc21`, the growth inhibition is reported as 11.2%. Work on `CNC(=O)N(C)c1cc(N(C)C)nc(OC)n1` yielded a growth inhibition of -9.4%. `O=C1c2ccccc2C(=O)N1CCc1ccccn1` gave a growth inhibition of -27.1%. Compound `O=C1OC(=O)C2CCC12` (centres undefined) has a growth inhibition of 2.5%. Work on `CC(=O)NC1(C)C(=O)N=C(N)N=C1N` (centres undefined) yielded a growth inhibition of -29.8%. Compound `CC1OC(OC2C(OC(=O)[C@@H]3CC(C)(C)C[C@@H]4C5=CC[C@@H]6[C@@]7(C)C[C@H](O)[C@H](OC8OC(CO)C(O)C(O)C8O)[C@@](C)(CO)C7[C@H](O)C[C@@]6(C)[C@]5(C)C[C@@H](O)[C@H]43)OCC(O)C2O)C(O)C(O)C1O` (some centres undefined) has a growth inhibition of 13.2%.
